From PubChem BioAssay (Tox21) come the findings set out here.

The source made the active and inactive calls. Entries that show only a call come without a potency. Calls come from the whole dose curve; as a rule, active = well fitted activation curve with a large enough effect in the repeat runs; inconclusive = weak or mixed curves; inactive = flat fitted curve, though single readings scatter.

Sequence of KiSS-1 receptor (Homo sapiens) (Q969F8 whole entry, looked up): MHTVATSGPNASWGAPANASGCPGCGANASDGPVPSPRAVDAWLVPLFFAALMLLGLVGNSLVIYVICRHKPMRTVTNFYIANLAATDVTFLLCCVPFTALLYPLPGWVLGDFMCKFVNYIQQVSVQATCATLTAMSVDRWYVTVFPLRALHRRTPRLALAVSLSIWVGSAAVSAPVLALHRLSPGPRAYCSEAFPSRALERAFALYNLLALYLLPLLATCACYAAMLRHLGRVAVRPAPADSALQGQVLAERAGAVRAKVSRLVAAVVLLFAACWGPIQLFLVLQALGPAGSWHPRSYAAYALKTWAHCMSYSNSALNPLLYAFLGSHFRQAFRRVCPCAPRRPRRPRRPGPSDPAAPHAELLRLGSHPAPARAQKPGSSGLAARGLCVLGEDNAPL

The assay has as its target KiSS-1 receptor (Homo sapiens) (UniProt Q969F8). Nature of the assay: Human kisspeptin (KISS1R) small molecule agonists, calcium flux assay in KISS1R-HEK293 cells (AID 1920064). Conditions: KISS1R-HEK293, calcium flux fluorescence, agonist; series mostly up to 76.8 µM. The method in brief: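 Triplicate 15-concentration series were applied to dye-loaded human KISS1R HEK293 cells, and agonist-evoked calcium fluorescence was captured for 3 min.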
As for `ClC(Cl)=C(c1ccc(Cl)cc1)c1ccc(Cl)cc1`, the Potency result is “inactive”. To `ClCCN1CCOCC1` belongs “inactive”; to `C1CCC2CCCCC2C1` (stereo unspecified), “inactive”. To `CC12CC1(C)C(=O)N(c1cc(Cl)cc(Cl)c1)C2=O` (stereo unspecified) belongs “inactive”; to `ClCc1cccnc1`, “inactive”.

As to `CNC(=O)O/N=C/C(C)(C)S(C)=O` (stereo unspecified), the Potency entry is “inactive”. Then `CN(C)C(=O)Nc1ccc(Cl)cc1`, with “inactive”. To `Cc1ccccc1CCl` belongs “inactive”; to `CCOP(=S)(OCC)SCSc1cc(Cl)ccc1Cl`, “inactive”; to `Nc1c(Br)cc([N+](=O)[O-])cc1[N+](=O)[O-]`, “inactive”. Take `COC[C@@H](NC(C)=O)C(=O)NCc1ccccc1`: the Potency result was “inactive”. Then `COc1cc(OC)nc(NC(=O)NS(=O)(=O)c2ncccc2C(=O)N(C)C)n1`, with “inactive”; and `OCC(Br)CBr` (stereo unspecified), with “inactive”. As for `c1ccc(C2CO2)cc1` (stereo unspecified), the Potency result is “inactive”.

Turning to `CCN(C)N=O`, the Potency result was “inactive”. Then `C=CC(=O)OCCO`, with “inactive”; and `CCOP(OCC)OCC`, with “inactive”. To `CC(=O)C1CCOC1=O` (stereo unspecified) belongs “inactive”. To `C#CCOC(=O)/C=C(C)/C=C/CC(C)CCCC(C)C` (stereo unspecified) belongs “inactive”; to `CCN(CC)C1CCCCC1`, “inactive”. Regarding `CCCCC(CC)COC(=O)c1ccc(C(=O)OCC(CC)CCCC)c(C(=O)OCC(CC)CCCC)c1` (stereo unspecified), the Potency entry was “inactive”. Consider `O=C(CCl)CCl`, for which the Potency entry was “inactive”.

`CCCCN=C=O`: the Potency result is “inactive”.

Take `COc1nc(NC(C)C)nc(NC(C)C)n1`: the Potency result is “inactive”. Then `CCOc1cc(C=O)ccc1O`, with “inactive”; and `Cl/C=C\CCl`, with “inactive”. To `C=CC(=O)NC(C)(C)CC(C)=O` belongs “inactive”; to `Cc1ccc(N)cc1C`, “inactive”; to `CC(C)(Cl)Cl`, “inactive”. For the compound `CCOS(C)(=O)=O`, the Potency result was “inactive”. On to `O=C([O-])c1ccccn1.O=C([O-])c1ccccn1.O=C([O-])c1ccccn1.[Cr+3]`, for which the Potency result is “inactive”.
